Screening results from PubChem BioAssay.
Hits are enriched below; roughly 1.6% of the tested compounds scored in any of these assays.
GRK2 inh – inhibitors of human GRK2 displacing RNA aptamer; inhibition of aptamer binding, % at 10 µM; P25098; actives 0.59% (n = 330,000); bead flow cytometry, FAM-aptamer displacement from GRK2;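 active means inhibition of aptamer binding above 40%, roughly 3 SD of noise, on plates passing a quality check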;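 further: median bead fluorescence of bound FAM aptamer so fluorescent compounds give negative values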
Target sequence (P25098 whole entry, looked up): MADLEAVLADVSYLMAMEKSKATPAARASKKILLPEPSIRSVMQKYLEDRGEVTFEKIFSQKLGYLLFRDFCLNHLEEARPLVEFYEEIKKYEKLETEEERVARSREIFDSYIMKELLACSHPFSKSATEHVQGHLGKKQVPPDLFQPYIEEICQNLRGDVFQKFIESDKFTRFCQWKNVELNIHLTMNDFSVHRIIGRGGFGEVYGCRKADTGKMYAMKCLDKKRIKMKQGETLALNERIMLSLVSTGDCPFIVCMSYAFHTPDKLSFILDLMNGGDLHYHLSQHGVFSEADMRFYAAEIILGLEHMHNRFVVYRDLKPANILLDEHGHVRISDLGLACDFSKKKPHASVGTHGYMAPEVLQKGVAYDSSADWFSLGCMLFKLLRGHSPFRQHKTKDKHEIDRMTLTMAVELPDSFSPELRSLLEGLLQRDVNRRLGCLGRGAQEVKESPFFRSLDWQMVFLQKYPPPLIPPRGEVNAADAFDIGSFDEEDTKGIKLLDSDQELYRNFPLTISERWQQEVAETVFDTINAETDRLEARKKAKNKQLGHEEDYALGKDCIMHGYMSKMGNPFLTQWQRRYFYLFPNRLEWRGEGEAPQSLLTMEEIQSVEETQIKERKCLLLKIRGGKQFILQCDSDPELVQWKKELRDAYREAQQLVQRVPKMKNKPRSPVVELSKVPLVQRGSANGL
ATG4B inhibitor – ATG4B (human) cysteine protease inhibition. ATG4B cleavage of LC3-PLA2, NBD-HPC fluorescence, 1 h. inhibition, % at 8.33 µM. actives 0.51% (n = 340,000). AID 504462; in the data active means inhibition above about 40%
CR mimetic SO – lowers age-related superoxide in aged yeast cells. superoxide response (% of plate mean), % at 10 µM. actives 0.18% (n = 330,000). S. cerevisiae aged cells, superoxide DHE fluorescence; active compounds read low;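 active means superoxide response under a set limit, about three screen SD below normal, cut at about 65% in these data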;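 further: yeast aged for seven days with compound at 30 °C before DHE staining; 100% = average MFI of all compound-treated wells on the plate with controls excluded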
Efflux pump mplx – blocks antifungal efflux pumps in multiplex yeast assay | S. cerevisiae Candida pump triplex, Nile Red efflux | actives 0.44% (n = 330,000) | inhibition, % at 10 µM | AID 485275;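 active means plate passing quality check with inhibition over a set limit, or well fluorescence over plate mean plus 4 SD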;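 further: Nile Red retained in pooled yeast measured as flow cytometry median fluorescence; 0% = buffer negative control and 100% = Enniatin B positive control; higher means more Nile Red kept so more efflux inhibition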
GRK2 inh confirm – confirmation of human GRK2 inhibitors displacing RNA aptamer. aptamer displacement, % at 10 µM. bead-bound GRK2, FAM-aptamer displacement, flow cytometry. shares compounds with GRK2 inh. actives 4% (n = 2,000);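 active means aptamer displacement above 40%, near three times the noise of non-fluorescent compounds, on plates passing quality checks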;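 further: negative values mostly reflect intrinsic compound fluorescence rather than true enhancement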
Aptamer quench – quenches fluorescent RNA aptamer, GRK2 hit artifact; AID 504521; shares compounds with GRK2 inh; fluorescence change (kMESF span), kMESF (test concentration not listed); 110 tested, under 10 active; Fluorescent RNA aptamer beads, quenching, flow cytometry; active compounds read high;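 active means compounds whose bead fluorescence drops by more than 37 kMESF across the dose range, marking them as dye quenchers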
Aptamer quench SP – aptamer fluorescence quenching in GRK2 counter-screen. shares compounds with GRK2 inh. Carboxyfluorescein RNA aptamer on beads, flow cytometry quenching; active compounds read low. fluorescence response (% of DMSO), % at 10 µM. 2,000 tested, under 10 active;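 active means compounds that quench the bead-bound fluorescent RNA probe, cutting fluorescence to under half of the solvent control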;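 further: counterscreen run without GRK2 so only probe quenching by compound is measured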
GRK2 CP2 – human GRK2 inhibition confirmation, cherry pick 2; shares compounds with GRK2 inh; bead-bound GRK2, FAM-aptamer displacement, flow cytometry; inhibition of aptamer binding, % at 10 µM; 360 tested, under 10 active;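 active means inhibition of aptamer binding above 40%, about triple the noise seen with nonglowing compounds, on plates passing quality control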;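 further: negative values mostly come from compounds that fluoresce themselves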
Aptamer quench 2 – counter-screen for GRK2 aptamer inhibitors: fluorescent aptamer quenchers | shares compounds with GRK2 inh | Streptavidin beads, FAM-RNA aptamer fluorescence quenching, flow cytometry | change in fluorescence (kMESF span), kMESF (test concentration not listed) | 25 tested, under 10 active;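 active means compounds quenching the bead-bound labeled aptamer, with fluorescence dropping by more than 37 kMESF over the dose range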
FAM quench CP2 – quenches fluorescent RNA aptamer, GRK2 hit artifact; shares compounds with GRK2 inh; carboxyfluorescein RNA aptamer beads, flow cytometry quenching; active compounds read low; fluorescence response vs DMSO, % at 10 µM; 360 tested, under 10 active; AID 588494;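 active means response vs DMSO under 50%, meaning signal dropped by over half, treated as fluorescence quencher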;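 further: labelled aptamer on streptavidin beads without GRK2 as a quench counter-screen; 100% = bead fluorescence of DMSO wells and lower means quenching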
FAM quench PS1 – aptamer fluorescence quenching in GRK2 powder counter-screen; AID 588496; 35 tested, under 10 active; fluorescence ratio to DMSO, % at 11.1 µM; Bead-bound FAM RNA aptamer fluorescence quenching, flow cytometry; active compounds read low; shares compounds with GRK2 inh;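 active means compounds that dim the fluorescent label, raw bead signal shifting by over 33 units between lowest and highest dose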
Active calls of the source: *.

COc1ccccc1S(=O)(=O)n1cc(Cc2ccccc2)c(N)n1 was read as GRK2 inh 74.0*, ATG4B inhibitor -0.3, CR mimetic SO 110.1, Efflux pump mplx 0.2, GRK2 inh confirm -11.3 and Aptamer quench SP 97.5.
`CCCCNC(=O)CNC(=O)c1nn(-c2ccc(OC)cc2)c(=O)c2ccccc12` gave GRK2 inh 26.0, ATG4B inhibitor -2.5, CR mimetic SO 97.7, Efflux pump mplx -0.1, GRK2 inh confirm 1.6 and Aptamer quench SP 93.8.
O=C(NC1CCCC1)c1ccc(CSc2nc3ccncc3n2Cc2ccc(F)cc2)cc1 was read as GRK2 inh 0.0, ATG4B inhibitor 0.1, CR mimetic SO 100.2 and Efflux pump mplx 0.1.
CC1=C(/C=C/C(C)=C/C=C/C(C)=C/CO)C(C)(C)CCC1 was read as GRK2 inh 86.0*, ATG4B inhibitor -30.3, CR mimetic SO 99.6, Efflux pump mplx -0.1, GRK2 inh confirm 4.7 and Aptamer quench SP 101.6.
Screening O=C(COC(=O)COc1ccccc1[N+](=O)[O-])NCc1ccc2c(c1)OCO2 returned GRK2 inh 43.0*, ATG4B inhibitor -7.2, CR mimetic SO 117.6, Efflux pump mplx 0.3, GRK2 inh confirm 2.1 and Aptamer quench SP 96.0.
For CCc1cccc2c(/C=N/NC(=O)c3cccc(S(=O)(=O)Nc4ccccc4Cl)c3)c[nH]c12 the results were GRK2 inh 1.0, ATG4B inhibitor 7.3, CR mimetic SO 97.2 and Efflux pump mplx -0.3.
For CCN1CCN(c2ccc(NC(=O)COc3ccccc3Cl)cc2)CC1 the results were GRK2 inh 5.0, ATG4B inhibitor -6.4, CR mimetic SO 96.4 and Efflux pump mplx -0.1.
`CC(C)NC(=S)NNc1nc2ccccc2s1` gave GRK2 inh 0.0, ATG4B inhibitor -9.1, CR mimetic SO 103.0 and Efflux pump mplx -0.1.
For COc1ccc(NC(=O)CSc2nc3ccccc3c3nc4ccccc4n23)cc1 the results were GRK2 inh 0.0, ATG4B inhibitor 6.5, CR mimetic SO 114.0, Efflux pump mplx 0.4, GRK2 inh confirm -3.3 and Aptamer quench SP 104.9.
`O=C(NCc1ccccc1)C1CC(=O)N(c2ccc(OCC(=O)N3CCOCC3)cc2)C1` (configuration not stated) gave GRK2 inh 0.0, ATG4B inhibitor 5.3, CR mimetic SO 114.4 and Efflux pump mplx 0.0.
COC(=O)[C@H](CO)N1C(=O)[C@@H]2[C@H](C1=O)C1C=C[C@H]2C1 was read as ATG4B inhibitor 0.4.
For CCCc1nnc(NC(=O)CCS(=O)(=O)c2ccccc2)s1 the results were GRK2 inh 13.0, ATG4B inhibitor -0.8, CR mimetic SO 97.7, Efflux pump mplx 0.3, GRK2 inh confirm 18.5 and Aptamer quench SP 99.0.
`O=Cc1cccc(OC(=O)/C=C/c2ccco2)c1` gave GRK2 inh 62.0*, ATG4B inhibitor 18.2, CR mimetic SO 100.4, Efflux pump mplx 0.0, GRK2 inh confirm 4.8 and Aptamer quench SP 97.3.
CCOc1ccc(Cl)cc1CSc1n[nH]c(CC)n1 was read as GRK2 inh 61.0*, ATG4B inhibitor 1.4, CR mimetic SO 108.6, Efflux pump mplx -0.1, GRK2 inh confirm -14.0 and Aptamer quench SP 100.6.
Screening CCC(=O)N1N=C(c2ccc(NS(C)(=O)=O)cc2)CC1c1ccc(N(C)C)cc1 (configuration not stated) returned GRK2 inh 0.0, ATG4B inhibitor 11.7, CR mimetic SO 109.6 and Efflux pump mplx -0.2.
For C#CCn1c(=O)cc(C)c2ccccc21 the results were GRK2 inh 47.0*, ATG4B inhibitor 0.8, CR mimetic SO 94.2, Efflux pump mplx 0.0, GRK2 inh confirm 1.5 and Aptamer quench SP 101.5.
Cc1ccccc1N1CC(C(=O)N2CCCCCC2)CC1=O (configuration not stated) was read as GRK2 inh 65.0*, ATG4B inhibitor 0.4, CR mimetic SO 102.2, Efflux pump mplx 0.1, GRK2 inh confirm -1.6 and Aptamer quench SP 97.5.
`O=C(CCCCCn1nnc2ccccc2c1=O)Nc1ccccc1F` gave GRK2 inh 4.0, ATG4B inhibitor 2.9, CR mimetic SO 82.8 and Efflux pump mplx -0.1.
For O=C(O)c1ccc(-n2cccc2/C=C2/SC(=O)N(CC(=O)N3CCCC3)C2=O)cc1 the results were GRK2 inh 82.0*, ATG4B inhibitor 11.5, CR mimetic SO 86.9, Efflux pump mplx 0.0, GRK2 inh confirm 63.4*, Aptamer quench 15.9 and Aptamer quench SP 132.7.
O=C(COC(=O)c1cc(Cl)ccc1[N+](=O)[O-])Nc1cccc2ccccc12 was read as GRK2 inh 0.0, ATG4B inhibitor -16.9, CR mimetic SO 85.5 and Efflux pump mplx -0.4.
`CCN(CC)c1ccc(NC(=O)CCS(=O)(=O)c2ccc(Br)cc2)c(C)c1` gave GRK2 inh 83.0*, ATG4B inhibitor -6.7, CR mimetic SO 91.9, Efflux pump mplx 0.0, GRK2 inh confirm 72.8*, Aptamer quench 54.7*, Aptamer quench SP 91.4, Aptamer quench 2 4.6 and FAM quench PS1 98.0.
Screening Cc1ccccc1NC(=O)CCS(=O)(=O)c1ccc(Br)cc1 returned GRK2 inh 41.0*, ATG4B inhibitor 4.1, CR mimetic SO 117.9, Efflux pump mplx 0.1, GRK2 inh confirm 18.4, Aptamer quench SP 102.3, Aptamer quench 2 -6.9 and FAM quench PS1 97.0.
